Nrf2 ARE act – qHTS of Nrf2 Activators; 0.31% of 410,000 active; Potency, µM (doses to about 46.1 µM), actives largely listed as activators; AREc32 ARE-luciferase reporter (MCF7-derived line), luminescence, 24 h; AID 624171, 2012; further: nearly all actives have a fitted effect of over 65% in size
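Luciferase luminescence (Steady-Glo, 30 min at room temperature) served as the read-out of ARE activation in AREc32 cells treated with compounds for 24 hr at 37 deg C.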
A549 viability – Nrf2 qHTS screen for inhibitors: counterscreen for cytotoxicity. A549 ARE-Fluc cells, CellTiter-Fluor viability, 18-24 h. Potency, µM (series often up to 46 µM), usual class: inhibitors. 0.16% of 390,000 active. AID 504648, 2011
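A549 ARE-Fluc cells in 5% FBS OPTI-MEM, 5000 cells/well, rested 2 h then exposed to compounds in concentration-response for 18-24 h at 37 °C. Viability by CellTiter-Fluor fluorescence (Ex 405/Em 525) after 30 min; luciferase luminescence (BugLite, 15 min, RT) read afterwards.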
Mito fusion act – qHTS Assay for Small Molecule Inhibitors of Mitochondrial Division or Activators of Mitochondrial Fusion. S. cerevisiae fusion-defective mutant growth rescue, CellTiterGlo 48 h. Potency, µM (highest dose often 46.1 µM), usual class: activators. 0.23% of 320,000 active. AID 485298, 2010; further: nearly all actives have a fitted effect of over 45% in size
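Growth-rescue viability read-out: after 48 h at the non-permissive 37C in glycerol/ethanol YPEG, yeast mitochondrial fusion mutants are measured by CellTiterGlo luminescence; compounds (23 nl pinned per well) restoring growth score as division inhibitors or fusion activators.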
Glioma ERSR ind – qHTS for Inducers of the Endoplasmic Reticulum Stress Response (ERSR) in Human Glioma: qHTS; AID 602332, 2012; 0.02% of 420,000 active; Potency, µM, hits mostly activators; U87-MG GRP78 promoter luciferase reporter, 16 h; further: series mostly up to about 76 µM; nearly all actives have a fitted effect of over 35% in size
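ERSR induction read as luciferase luminescence (Bright-Glo, 10 min at room temperature) in stably transfected human U87-MG glioma cells exposed to compounds for 16 h, using GRP78 as sensor.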
miR-21 act – qHTS Assay for Modulators of miRNAs and/orActivators of miR-21; HeLa miR-21 FLuc reporter, luciferase, 48 h; Potency, µM (doses to about 38.3 µM), usual class: activators; 340,000 tested, under 10 active;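 further: miR-21 action dims this reporter so a rising signal means less miR-21 action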
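HeLa miR-21-FLuc reporter line, endogenous miR-21; 2000 cells/well in DMEM/10% FBS; compound titration up to ~40uM final, 48 h, 37 degree Celsius; luciferase detection reagent, 15 min lysis, CCD luminescence.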
Nrf2 inh – Nrf2 qHTS screen for inhibitors; A549 ARE-Fluc reporter, luciferase luminescence, 18-24 h; Potency, µM (top dose mostly 46 µM), most hits filed as inhibitors; 2.1% of 360,000 active; AID 504444, 2011; further: nearly all actives have a fitted effect of over 60% in size
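Nrf2 activity is the BugLite luminescence, read 15 min after reagent at room temperature, following CellTiter-Fluor cytotoxicity readout (30 min, 37C). Compound titrations were applied for 18-24 h to 5000 A549 ARE_Fluc cells/well in 5% FBS OPTI-MEM.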
Hits are given with their value; n = inactive; u = inconclusive; x = not tested or not shown; ! = not confirmed by another sample. The list is not random: actives were taken first. Their share in the collection is about 2.3%. The call rests on the fitted dose curve; in most records, active means well fitted curve in the direction sought with a large enough effect; inconclusive means small, poorly fitted or top-dose-only effect, or another doubt; inactive means no such curve, though single readings can be large; an effect the other way counts as inactive or inconclusive.

SMILES | Nrf2 ARE act | A549 viability | Mito fusion act | Glioma ERSR ind | miR-21 act | Nrf2 inh
Cc1nc(N2CCCCC2)c2c(C)c(C(=O)Nc3cccc(C(F)(F)F)c3)sc2n1 | n | n | n | n | n | 23.1µM
O=C(Nc1nc2ccc(Br)cc2s1)c1ccco1 | 7.9µM | n | n | n | n | u
CC(=O)N1N=C(c2ccc(Br)cc2)OC1(C)CC(=O)Nc1ccccc1 (configuration not stated) | n | u | n | n | n | 23µM
C=CCN(CC(=O)NC1CC1)S(=O)(=O)c1cccc(C(F)(F)F)c1 | n | n | x | n | x | n
C/C(=N\NC(=O)c1cccs1)c1ccc2c(c1)OCO2 | n | n | n | n | n | u
Cc1cccc(NC(=O)c2nc[nH]c2C(=O)NCCCCCNC(=O)OC(C)(C)C)c1 | n | u | n | n | x | 21µM
CNc1ccc(/C=C2\C=Cc3ccccc32)cc1 | x | x | x | n | x | x
O=C(CN1C(=O)C2(SCC(=O)N2c2cccc(F)c2)c2ccccc21)NCc1ccccc1Cl (configuration not stated) | n | n | x | n | n | n
COc1ccc(N(Cc2ccccc2)C(=O)c2nc(SC)ncc2Cl)cc1 | n | n | x | n | n | u
CCCn1nc(C(=O)Nc2nc(-c3ccccn3)cs2)c2ccccc2c1=O | n | n | n | n | x | 8.2µM
C[C@H]1CN([C@@H](C)CO)C(=O)CCCn2cc(nn2)CO[C@@H]1CN(C)C(=O)NC1CCCCC1 | n | x | x | n | x | x
CCC(C)(C)c1nnc(NC(=O)c2cccc([N+](=O)[O-])c2)s1 | n | n | n | n | n | u
CCc1nnc(NC(=O)c2cccc(C(=O)Nc3nnc(CC)s3)n2)s1 | n | u | n | n | n | 0.26µM
O=C(Nc1ccccc1N1CCOCC1)c1cccc2c(Br)cccc12 | n | n | n | n | n | n
CC(=O)Nc1ccc(C(=O)N/N=C/c2cc(Br)cc(Br)c2O)cc1 | n | n | n | n | n | 15µM
CN(CC(=O)O)S(=O)(=O)c1ccc2c(c1)NC(=O)CC(=O)N2 | n | n | n | n | n | n
COc1ccc(S[C@@H](CCN2CC[C@H](NC(=O)OCc3ccccc3)CCC2=O)c2ccccc2)cc1 | n | n | x | n | x | 18µM
CCOC(=O)c1ccc(NC(=O)CSc2nc3ncc(Br)c(C)c3[nH]2)cc1 | n | n | x | n | n | x
Cc1ccccc1CS(=O)(=O)c1snnc1C | n | x | n | n | n | u
CC(C)(C)OC(=O)NCCCCCNC(=O)c1[nH]cnc1C(=O)N[C@@H](CCCCNC(=O)OC(C)(C)C)C(=O)OC(C)(C)C | n | n | n | n | n | 23µM
CC(=O)c1c(O)cc(C)n(Nc2nc(C)cc(C)n2)c1=O | n | n | n | n | n | n
O=C(CN1C(=O)NC2(CCCc3ccccc32)C1=O)c1ccccc1F (configuration not stated) | n | n | x | n | x | n
CCCCn1c(SCC(=O)Nc2ccc(F)cc2)nc2c(sc3ccccc32)c1=O | n | n | x | n | n | x
CC(C)(C)OC(=O)NCCCCCNC(=O)c1nc[nH]c1C(=O)NCCCCCNC(=O)OC(C)(C)C | n | n | x | n | x | 13µM
Cc1nn(-c2ccc(F)cc2)c(Cl)c1C(=O)OC(C)C(=O)N(C)C1CCCCC1 (configuration not stated) | n | n | n | n | x | 18µM
O=S(=O)(NCCc1nnc2ccc(SCc3cccnc3)nn12)c1ccccc1 | n | n | n | n | n | n
